D1 agonist: agonists of human D1 dopamine receptor. activation, % at 2 µM. HEK293 T-REx D1 cells, calcium flux, agonist mode. hit rate 1% among 360,000. AID 504660; in the data active = activation above about 30%; also: 0% is about no effect
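Agonism was scored from calcium flux recorded over 180 s (1 read/s) after pintool compound addition, following a 10-cycle baseline. Cells were inducible force-coupled HEK293 TREx D1, plated overnight at 30 C and loaded with no-wash calcium dye.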
D1 PAM: human D1 dopamine receptor positive modulation. hit rate 0.036% among 360,000. AID 504651. HEK293 TREx D1 cells, calcium flux, dopamine EC20 potentiation. P21728. potentiation, % at 10 µM; in the data active = potentiation above about 30%; also: 0% is about no effect
Eya2 phos inh: blocks the phosphatase activity of human Eya2. O00167. recombinant Eya2, OMFP fluorescence dephosphorylation (OMFP is methylfluorescein phosphate). Potency, µM (series often up to 76.9 µM), for inactives: top-dose activity, negative = inhibition, usual class: inhibitors. hit rate 0.006% among 330,000; also: potency is read from the fitted curve at half-maximal effect; % is scaled to controls: 0 for no effect and ±100 for the full control effect
Target sequence (O00167 whole entry, looked up): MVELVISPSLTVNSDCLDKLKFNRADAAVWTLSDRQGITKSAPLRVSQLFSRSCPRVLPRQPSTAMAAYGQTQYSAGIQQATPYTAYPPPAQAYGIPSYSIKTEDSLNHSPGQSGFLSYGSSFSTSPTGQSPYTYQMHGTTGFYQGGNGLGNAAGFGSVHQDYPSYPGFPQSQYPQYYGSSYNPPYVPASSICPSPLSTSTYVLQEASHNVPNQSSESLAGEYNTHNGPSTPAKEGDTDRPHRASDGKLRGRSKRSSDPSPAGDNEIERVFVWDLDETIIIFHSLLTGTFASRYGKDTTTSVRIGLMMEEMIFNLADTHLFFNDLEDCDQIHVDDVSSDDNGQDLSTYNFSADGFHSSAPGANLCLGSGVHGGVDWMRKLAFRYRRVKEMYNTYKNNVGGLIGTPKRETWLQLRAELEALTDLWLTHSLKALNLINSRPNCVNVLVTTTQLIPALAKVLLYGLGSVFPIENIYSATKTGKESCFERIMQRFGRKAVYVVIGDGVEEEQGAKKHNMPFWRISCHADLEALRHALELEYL
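Eya2 protein (added as 0.2 uM solution) was preincubated with compound for 10 min at ambient temperature in 50 mM HEPES pH 7.5, 50 mM NaCl, 5 uM MgCl2, 0.05% BSA, 1 mM DTT. OMFP (added at 50 uM) then reacted 10 min; fluorescence read at 485/525 nm.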
GALK inhibitor: blocks human galactokinase activity. P51570. Purified GALK, Kinase-Glo residual ATP luminescence. Potency, µM (doses to about 57.5 µM), for the others: at the highest dose activity change, negative = inhibition, actives largely listed as inhibitors. hit rate 0.007% among 270,000. AID 1868; also: potency is read from the fitted curve at half-maximal effect; % is scaled to controls: 0 for no effect and ±100 for the full control effect
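Quantitative HTS: GALK 5 nM, ATP 35 uM, galactose 100 uM, 1 h room temperature, then luciferase-based ATP detection.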
USP2a block: blocks human ubiquitin-specific protease USP2a | AID 463254 | hit rate 0.01% among 330,000 | Potency, µM (titrated, usually from 38.3 µM), for the others: at the top dose activity change, negative = inhibition, most hits filed as inhibitors | O75604 | USP2 core, Ub-CHOP2 coupled fluorogenic reporter, 485/531;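 also: potency is read from the fitted curve at half-maximal effect; plate controls were DMSO wells for no effect and full inhibition by NEM control for full effect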
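Deubiquitinase activity read as fluorescence (485/531 nm) after Ub-CHOP2 cleavage activates the enterokinase reporter on its substrate; USP2 core 10nM, Ub-CHOP2 and substrate 25nM each, 30min compound preincubation then 60min RT; data normalized to NEM, curves fitted.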
D1 antagonist: antagonists of human D1 dopamine receptor; HEK293 TREx D1 cells, calcium flux, dopamine EC80; stronger effect = lower value; activity change, negative = inhibition, % at 10 µM; hit rate 3.2% among 360,000; AID 504652; in the data active = activity change below about -30%; also: % is scaled to controls: 0 for no effect and ±100 for the full control effect
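Tetracycline-induced HEK293 T-REx cells with force-coupled D1 receptor were loaded with a no-wash calcium dye. Compound was added after a 10 s baseline and read kinetically for 180 s; EC80 dopamine was then added and calcium flux followed another 180 s.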
An asterisk follows results filed as active; x = no result given. A selection: hits, their analogues and other compounds. The true share with any hit is near 3.9%. Unless noted, calls follow the shape of the dose curve; as a rule, active = well fitted inhibition curve with a large enough effect; inconclusive = small, poorly fitted or top-dose-only effect, or effect the other way; inactive = flat fitted curve, though single readings scatter.

SMILES	D1 agonist	D1 PAM	Eya2 phos inh	GALK inhibitor	USP2a block	D1 antagonist
CCN(CC)CCNC(=O)C(=O)NCC(c1ccc2c(c1)OCO2)N1CCOCC1 (configuration not stated)	0	-3	x	x	x	-1
O=C(Nc1ccc(N2CCN(C(=O)c3ccco3)CC2)cc1)c1ccc([N+](=O)[O-])cc1Cl	13	-1	7%	2%	-1%	-6
Cn1c(SCc2ccc(Br)cc2)nc2c([nH]c3ccccc32)c1=O	2	-3	x	x	x	2
COc1ccc(OC)c(Nc2nc3ccccc3n3c(C)nnc23)c1	1	-1	x	x	x	4
CC(C)N(C(=O)NC(=O)Nc1ccc(S(=O)(=O)N2CCCC2)cc1)S(C)(=O)=O	-3	0	-10%	10%	-2%	-8
Cc1nn2c(-c3cccnc3)ccnc2c1-c1ccccc1	4	-8	-9%	4%	1%	-44*
Cc1ccc(C)c(C(=O)COC(=O)CCN2C(=O)C3C4CCC(C4)C3C2=O)c1 (configuration not stated)	2	-7	10%	-3%	1%	-45*
O=C(COC(=O)C1(c2ccc(F)cc2)CCCC1)NCc1ccc2c(c1)OCO2	10	-10	-10%	0%	3%	-32*
Cc1oc(C)c2c(=O)ccc3c(c12)OC(N)=C(C#N)C3c1ccc(F)cc1 (configuration not stated)	37*	-8	23%	2%	8%	25
Cc1ccc(-n2nc(C)c3c(C)cc(=O)n(CC(=O)Nc4cccc(C)c4C)c32)cc1	2	-3	x	x	x	16
COc1ccccc1CNC(=O)C1CCCN(c2nnc(-n3c(C)ccc3C)s2)C1 (configuration not stated)	-1	0	x	x	x	6
CCCCNC(=O)CSc1nc2ccccc2nc1Cc1ccccc1	3	3	x	x	x	-3
CSc1ccccc1-n1nnnc1SCc1ccccc1	46*	-1	-3%	-2%	-4%	-6
Cc1oc(-c2ccc(Cl)cc2)nc1CN1CCC(C(=O)NCCCN2CCN(c3cccc(Cl)c3)CC2)CC1	49*	-3	x	x	x	-45*
N#Cc1ccsc1NC(=O)CN1C(=O)NC2(CCCC2)C1=O	1	-8	-10%	x	9%	-33*
CCN1CCN(c2ncc3c(n2)CCN(Cc2ccc(Br)s2)C3)CC1	12	0	x	x	x	0
O=C(Nc1ccccc1)Nc1ccc2c(c1)CCC2	13	-1	-19%	-5%	-1%	-13
CCn1c(C)c(C)c2cc(C(=O)NCC(C)c3ccccc3)ccc21 (configuration not stated)	4	-5	x	x	x	5
COc1ccc(Nc2nc(N)c([N+](=O)[O-])c(N3CCCC3)n2)cc1	4	-6	14%	2%	3%	8
O=C(C1CC1)N1CCc2cc(Br)cc(S(=O)(=O)Nc3ccc(F)c(F)c3)c21	9	0	x	x	x	-31*
CC(=O)CC1(O)C(=O)N(Cc2ccccc2)c2ccccc21 (configuration not stated)	2	-13	4%	-2%	2%	-85*
CC1CCc2c(sc3nc(-c4cc5ccccc5oc4=O)nc(Cl)c23)C1 (configuration not stated)	29	0	x	x	x	-3
CCN1CCN(c2ncc3c(n2)CCN(Cc2sccc2C)C3)CC1	6	0	x	x	x	-9
Cc1cc2c(s1)c1cnn(Cc3ccc(F)cc3Cl)c(=O)c1n2C	4	2	x	x	x	-5
CCc1ccc(OCC(O)CN2CCN(c3ccc(OC)cc3)CC2)cc1 (configuration not stated)	30*	0	-9%	-6%	3%	-40*
SMILES	D1 agonist	D1 PAM	Eya2 phos inh	GALK inhibitor	USP2a block	D1 antagonist
CC(C)CC(NC(=O)C1CCC(C)CC1)C(=O)Nc1ccccc1F (configuration not stated)	1	-4	-6%	0%	-1%	10
CCOc1ccc(NC(=O)Nc2nc(SCC)ns2)cc1	27	-6	0%	-1%	0%	-41*
c1ccc(COc2ccc(OCCCCN3CCCCC3)cc2)cc1	42*	-5	15%	1%	0%	-35*
Cc1cc(C(=O)NN=C2CCCCC2)c2ccccc2n1	1	-6	5%	0%	4%	-89*
Cc1ccc(Nc2nc(N)nc(COC(=O)C3=COCCO3)n2)cc1	0	-3	10%	x	0%	4
COc1ccccc1C1C(C#N)=C(N)Oc2c1oc(CO)cc2=O (configuration not stated)	0	-2	2%	-1%	0%	-7
CCc1cccc(C)c1NC(=O)C1=C(C(=O)O)CCCC1	0	-9	10%	5%	-1%	-82*
COc1ccccc1C(=O)n1nc(-c2ccco2)nc1N	0	-2	24%	-2%	2%	-82*
COc1ccccc1NC(=O)/C(=C\c1cccnc1)NC(=O)c1ccccc1	-1	-5	9%	12%	2%	9
CC(C)(C)c1ccc(C(=O)N2CCN(S(=O)(=O)c3ccc(Br)s3)CC2)cc1	6	-11	-4%	x	-1%	-32*
O=C(NCC1(c2ccccc2)CCCC1)C(=O)Nc1cccc(C(F)(F)F)c1	1	3	x	x	x	10
CCN1CCN(c2ccc(NC(=O)CCc3c(C)nc4c(-c5ccc(F)cc5)c(C)nn4c3C)cc2)CC1	6	-14	-5%	3%	2%	-79*
O=C(NCc1n[nH]c(=S)n1Cc1ccccc1)c1ccc(Cl)cc1Cl	4	0	2%	4%	-1%	-31*
Cn1nnnc1Sc1ncnc2scc(-c3cccc(Cl)c3)c12	4	6	x	x	x	14
O=C(CN1CCN(S(=O)(=O)c2ccc(Cl)cc2)CC1)Nc1ccc2c(c1)OCO2	x	x	6%	1%	1%	x
Nc1nonc1-n1nnc(C(=O)N/N=C/c2ccncc2)c1CSc1ccccc1	18	-4	9%	5%	-12%	-47*
COc1ccc(/C(C)=N/NC2=NCCN2)cc1Cl	2	-9	7%	1%	-1%	-93*
Cc1ccc(/C=C/C(=O)N2CCN(c3ccc(F)cc3)CC2)o1	2	4	1%	0%	-1%	-12
O=C(N/N=C/c1cc(Cl)cc([N+](=O)[O-])c1O)c1ccccc1NS(=O)(=O)c1cccs1	4	-3	-3%	-2%	0%	-30*
C#CCn1c(C2CC(=O)N(c3ccc(OCC)cc3)C2)nc2ccccc21 (configuration not stated)	0	-2	x	x	x	-2
CCCS(=O)(=O)N1CCCC(C(=O)NCCc2ccccc2)C1 (configuration not stated)	2	3	-12%	-3%	5%	3

Source: PubChem
